# Data: the supplement of paper PMC8728848
# The sample as a whole holds a higher share of the strongest signals than the screen did.
# Assays:
# Assay in all cases: glycan array binding signal (z-score within array); higher = stronger binding
# Conditions in all cases: glycan notation: IUPAC condensed, linker removed
# [1] = target: Fuc(a1-2)Gal(b1-3)GlcNAc(b1-3)GalNAc
# In short: (§1)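 The binding signal is a Z-score computed within each array and averaged over linkers. Arrays of the same protein sequence at different concentrations or buffers were also averaged together. Data originate from 3228 arrays in the Consortium for Functional Glycomics database, kept only where the protein sequence was available.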
# Fuc(a1-2)Gal(b1-4)Glc6S = target: Fuc(a1-2)Gal(b1-4)Glc6S
# In short: as §1
# [2] = target: Fuc(a1-2)Gal(b1-4)GlcNAc(b1-3)Gal(b1-4)GlcNAc
# In short: as §1
# [3] = target: Fuc(a1-2)Gal(b1-4)GlcNAc(b1-3)Gal(b1-4)GlcNAc(b1-2)Man(a1-3)[Fuc(a1-2)Gal(b1-4)GlcNAc(b1-3)Gal(b1-4)GlcNAc(b1-2)Man(a1-6)]Man(b1-4)GlcNAc(b1-4)GlcNAc
# In short: as §1
# [4] = target: Fuc(a1-2)Gal(b1-4)GlcNAc(b1-3)Gal(b1-4)GlcNAc(b1-3)Gal(b1-4)GlcNAc
# In short: as §1
# [5] = target: Fuc(a1-2)Gal(b1-4)GlcNAc(b1-3)GalNAc
# In short: as §1
# [6] = target: Fuc(a1-2)[Gal(a1-3)]Gal(b1-4)GlcNAc(b1-3)[Fuc(a1-2)[Gal(a1-3)]Gal(b1-4)GlcNAc(b1-6)]GalNAc
# In short: as §1
# [7] = target: Fuc(a1-2)[Gal(a1-4)]Gal(b1-4)GalNAc
# In short: as §1
# [8] = target: Fuc(a1-2)[GalNAc(a1-4)]Gal(b1-4)GlcNAc
# In short: as §1
# [9] = target: Fuc(a1-3)[Gal(b1-4)]GlcNAc(b1-4)Gal(b1-4)[Fuc(a1-3)]GlcNAc
# In short: as §1
# Fuc(a1-4)GlcNAc = target: Fuc(a1-4)GlcNAc
# In short: as §1
# Gal(a1-3)Gal(b1-3)Glc = target: Gal(a1-3)Gal(b1-3)Glc
# In short: as §1
# [10] = target: Gal(a1-3)Gal(b1-4)GlcNAc(b1-6)GalNAc
# In short: as §1
# [11] = target: Gal(a1-4)Gal(b1-3)GlcNAc(b1-2)Man(a1-3)[Gal(a1-4)Gal(b1-3)GlcNAc(b1-2)Man(a1-6)]Man(b1-4)GlcNAc(b1-4)GlcNAc
# In short: as §1
# Gal(a1-4)Gal(b1-4)GlcNAc = target: Gal(a1-4)Gal(b1-4)GlcNAc
# In short: as §1
# Gal(b1-3)Gal = target: Gal(b1-3)Gal
# In short: as §1
# Gal(b1-3)Gal(b1-4)GlcNAc = target: Gal(b1-3)Gal(b1-4)GlcNAc
# In short: as §1
# Gal(b1-3)GalNAc = target: Gal(b1-3)GalNAc
# In short: as §1
# [12] = target: Gal(b1-3)GalNAc(b1-3)Gal(b1-4)GlcNAc
# In short: as §1
# [13] = target: Gal(b1-3)GlcNAc(b1-3)GalNAc
# In short: as §1
# [14] = target: Gal(b1-3)GlcNAc(b1-6)Gal(b1-4)GlcNAc
# In short: as §1
# [15] = target: Gal(b1-3)[Fuc(a1-4)]GlcNAc(b1-3)Gal(b1-4)[Fuc(a1-3)]GlcNAc
# In short: as §1
# [16] = target: Gal(b1-4)GalNAc(b1-3)[Fuc(a1-2)]Gal(b1-4)GlcNAc
# In short: as §1
# Gal(b1-4)Glc6S = target: Gal(b1-4)Glc6S
# In short: as §1
# [17] = target: Gal(b1-4)GlcNAc(b1-2)[Gal(b1-4)GlcNAc(b1-6)]Man(a1-6)[Gal(b1-4)GlcNAc(b1-2)Man(a1-3)]Man(b1-4)GlcNAc(b1-4)[Fuc(a1-6)]GlcNAc
# In short: as §1
# [18] = target: Gal(b1-4)GlcNAc(b1-2)[Gal(b1-4)GlcNAc(b1-6)]Man(a1-6)[GlcNAc(b1-4)][Gal(b1-4)GlcNAc(b1-2)Man(a1-3)]Man(b1-4)GlcNAc(b1-4)GlcNAc
# In short: as §1
# [19] = target: Gal(b1-4)GlcNAc(b1-3)Gal(b1-4)GlcNAc(b1-2)Man(a1-3)[Gal(b1-4)GlcNAc(b1-3)Gal(b1-4)GlcNAc(b1-2)Man(a1-6)]Man(b1-4)GlcNAc(b1-4)GlcNAc
# In short: as §1
# [20] = target: Gal(b1-4)GlcNAc(b1-3)Gal(b1-4)GlcNAc(b1-3)Gal(b1-4)GlcNAc
# In short: as §1
# [21] = target: Gal(b1-4)GlcNAc(b1-3)Gal(b1-4)GlcNAc(b1-3)Gal(b1-4)GlcNAc(b1-2)Man(a1-3)[Gal(b1-4)GlcNAc(b1-3)Gal(b1-4)GlcNAc(b1-3)Gal(b1-4)GlcNAc(b1-2)Man(a1-6)]Man(b1-4)GlcNAc(b1-4)[Fuc(a1-6)]GlcNAc
# In short: as §1
binder,measurement,setting,value
Gal 7 (Homo sapiens) (protein) MSNVPHKSSLPEGIRPGTVLRIRGLVPPNASRFHVNLLCGEEGGSDAALHFNPRLDTSEVVFNSKEGGSWGREERGPGVPFGRGQPFEVLIIASDDGFKAVVGDAQYHHFRHRLPLARVRLVEVGGDVQLDSVRIF,glycan array binding signal (z-score),[1],-0.125
same,glycan array binding signal (z-score),Fuc(a1-2)Gal(b1-4)Glc6S,0.834
same,glycan array binding signal (z-score),[2],5.81
same,glycan array binding signal (z-score),[3],5.09
same,glycan array binding signal (z-score),[4],7.12
same,glycan array binding signal (z-score),[5],0.082
same,glycan array binding signal (z-score),[6],-0.267
same,glycan array binding signal (z-score),[7],-0.319
same,glycan array binding signal (z-score),[8],-0.23
same,glycan array binding signal (z-score),[9],-0.214
same,glycan array binding signal (z-score),Fuc(a1-4)GlcNAc,-0.324
same,glycan array binding signal (z-score),Gal(a1-3)Gal(b1-3)Glc,1.04
same,glycan array binding signal (z-score),[10],-0.147
same,glycan array binding signal (z-score),[11],-0.011
same,glycan array binding signal (z-score),Gal(a1-4)Gal(b1-4)GlcNAc,-0.251
same,glycan array binding signal (z-score),Gal(b1-3)Gal,-0.328
same,glycan array binding signal (z-score),Gal(b1-3)Gal(b1-4)GlcNAc,-0.341
same,glycan array binding signal (z-score),Gal(b1-3)GalNAc,-0.006
same,glycan array binding signal (z-score),[12],0.962
same,glycan array binding signal (z-score),[13],0.04
same,glycan array binding signal (z-score),[14],-0.33
same,glycan array binding signal (z-score),[15],-0.289
same,glycan array binding signal (z-score),[16],-0.367
same,glycan array binding signal (z-score),Gal(b1-4)Glc6S,0.576
same,glycan array binding signal (z-score),[17],0.141
same,glycan array binding signal (z-score),[18],-0.186
same,glycan array binding signal (z-score),[19],2.23
same,glycan array binding signal (z-score),[20],0.945
same,glycan array binding signal (z-score),[21],4.99
